Assay results reported in PubChem BioAssay (NCATS).
Where “and” joins values, the source holds several entries; their conditions need not be identical. Equal values may be shown once. Results filed as inconclusive are left out. Calls of active or inactive are those of the source. Unless noted, calls follow the shape of the dose curve; as a rule, active = well fitted curve in the direction sought with a large enough effect; inconclusive = small, poorly fitted or top-dose-only effect, or another doubt; inactive = no such curve, though single readings can be large; an effect the other way counts as inactive or inconclusive.

Assays:
CASKI = test: Primary qHTS to identify gynecologic anti-cancer compounds using libraries of approved drugs and bioactive compounds (AID 1345084); conditions: Gynecologic cancer cell panel viability, ATPlite luminescence, 48 h; series mostly up to 57.5 µM; also: nearly all actives have a fitted effect of over 55% in size; also: potency is read from the fitted curve at half-maximal effect
Procedure, shortened: (§1)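 48 h compound exposure at 37 C, 5% CO2; five-point qHTS. ATPlite luminescence readout of cell ATP.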

Es-2 = test: as above; conditions: Gynecologic cancer cell panel viability, ATPlite luminescence, 48 h; series mostly up to 57.5 µM
Procedure, shortened: as §1

HeLa = test: as above; conditions: Gynecologic cancer cell panel viability, ATPlite luminescence, 48 h; series mostly up to 57.5 µM
Procedure, shortened: as §1

Hek293T = test: as above; conditions: Gynecologic cancer cell panel viability, ATPlite luminescence, 48 h, control line for the selectivity index; series mostly up to 57.5 µM
Procedure, shortened: as §1

JEG-3 = test: as above; conditions: Gynecologic cancer cell panel viability, ATPlite luminescence, 48 h; series mostly up to 57.5 µM
Procedure, shortened: as §1

OV90 = test: as above; conditions: Gynecologic cancer cell panel viability, ATPlite luminescence, 48 h; series mostly up to 57.5 µM
Procedure, shortened: as §1

SKOV3 = test: as above; conditions: Gynecologic cancer cell panel viability, ATPlite luminescence, 48 h; series mostly up to 57.5 µM
Procedure, shortened: as §1

Tov-21-G = test: as above; conditions: Gynecologic cancer cell panel viability, ATPlite luminescence, 48 h; series mostly up to 57.5 µM
Procedure, shortened: as §1

Tov112D = test: as above; conditions: Gynecologic cancer cell panel viability, ATPlite luminescence, 48 h; series mostly up to 57.5 µM
Procedure, shortened: as §1

[1] = Drug repurposing screens with cells derived from glioblastoma tumor samples (AID 1345199); conditions: GBM patient neurospheres viability, ATP luminescence, 48 h; Potency: tumour line A unless noted; series mostly up to 45.9 µM; also: nearly all actives have a fitted effect of over 40% in size; also: potency is read from the fitted curve at half-maximal effect
Procedure, shortened: (§2)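 Four patient lines of CD133+ GBM neurospheres were screened at several concentrations; hits were retested in those lines plus three slower-growing GBM lines, using 48-hour treatment and ATP-based viability.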

PA-1 = test: Primary qHTS to identify gynecologic anti-cancer compounds using libraries of approved drugs and bioactive compounds (AID 1345084); conditions: Gynecologic cancer cell panel viability, ATPlite luminescence, 48 h; series mostly up to 57.5 µM; also: nearly all actives have a fitted effect of over 55% in size; also: potency is read from the fitted curve at half-maximal effect
Procedure, shortened: as §1

[2] = target: Nuclear receptor subfamily 1 group I member 2 (Rattus norvegicus) (UniProt Q9R1A7); test: qHTS assay for small molecule activators of the rat pregnane X receptor (rPXR) signaling pathway (AID 651751; call rule not given here; also: 0% is about no effect); conditions: rPXR reporter cells, luciferase (One-Glo), 24 h
astro = test: Drug repurposing screens with cells derived from glioblastoma tumor samples (AID 1345199); conditions: viability, ATP luminescence, 48 h; series mostly up to 45.9 µM; also: nearly all actives have a fitted effect of over 40% in size; also: potency is read from the fitted curve at half-maximal effect
Procedure, shortened: as §2

[3] = qHTS assay for small molecule activators of the human pregnane X receptor (PXR) signaling pathway (AID 720659; call rule not given here; also: 0% is about no effect)
[4] = qHTS assay to identify inhibitors of the type 1 interferon - major histocompatibility complex class I in skeletal muscle: Counter screen cell viability and HiBit confirmation (AID 1347412); conditions: iHSKM muscle cells + IFN-b, HiBiT or CellTiter-Glo, 24 h; for activity change, negative = inhibition: at 45.9 µM (top of the series); also: potency is read from the fitted curve at half-maximal effect; as to activity change, negative = inhibition: % is scaled to controls: 0 for no effect and ±100 for the full control effect; as to all read-outs here: nearly all actives have a fitted effect of over 60% in size
Procedure, shortened: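 CRISPR HLA-B*08:01-HiBit immortalized human myoblasts (C25cl48) stimulated with 4 ng/ml IFN-beta and compounds (12-point 1:3, top 46 uM final) for 24 h at 37 C. Duplicate plates read by HiBit lytic luminescence or CellTiter Glo ATP.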

Nuclear receptor subfamily 1 group I member 2 (Rattus norvegicus), sequence (Q9R1A7 whole entry, looked up): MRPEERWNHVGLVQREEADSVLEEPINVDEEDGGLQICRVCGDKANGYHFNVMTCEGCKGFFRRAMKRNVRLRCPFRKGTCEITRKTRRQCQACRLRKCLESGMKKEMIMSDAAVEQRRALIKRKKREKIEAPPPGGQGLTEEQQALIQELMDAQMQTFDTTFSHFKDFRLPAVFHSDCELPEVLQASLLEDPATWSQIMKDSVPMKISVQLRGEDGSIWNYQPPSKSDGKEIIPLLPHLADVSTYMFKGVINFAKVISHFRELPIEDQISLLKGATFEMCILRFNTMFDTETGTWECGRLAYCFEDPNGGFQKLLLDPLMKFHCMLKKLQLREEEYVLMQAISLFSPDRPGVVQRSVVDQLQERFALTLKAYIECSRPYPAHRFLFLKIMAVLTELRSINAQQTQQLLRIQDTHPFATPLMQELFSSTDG

O=[N+]([O-])c1ccc([As](=O)(O)O)cc1
inactive: Potency (CASKI) | Potency (Es-2) | Potency (HeLa) | Potency (Hek293T) | Potency (JEG-3) | Potency (OV90) | Potency (SKOV3) | Potency (Tov-21-G) | Potency (Tov112D) | Potency [1]

CC(C)(C)NC[C@H](O)c1ccc(O)cc1Cl
inactive: Potency (CASKI) | Potency (Es-2) | Potency (HeLa) | Potency (Hek293T) | Potency (JEG-3) | Potency (OV90) | Potency (Tov-21-G) | Potency (Tov112D) | Potency [1]

CCO/N=C(\CC)C1=C(O)CC(c2c(C)cc(C)cc2C)CC1=O (stereo not drawn)
inactive: Potency (CASKI) | Potency (Es-2) | Potency (HeLa) | Potency (Hek293T) | Potency (OV90) | Potency (PA-1) | Potency (SKOV3) | Potency (Tov-21-G) | Potency (Tov112D) | Potency [1]

CCCCOC(=O)c1ccccc1C(=O)OCc1ccccc1
inactive: Potency (CASKI) | Potency (Es-2) | Potency (HeLa) | Potency (Hek293T) | Potency (JEG-3) | Potency (PA-1) | Potency (Tov-21-G) | Potency (Tov112D) | Potency [1] | max response [2] 7.11% and 9.37%

CCCCCCCCc1ccc(O)cc1
inactive: Potency (CASKI) | Potency (Es-2) | Potency (HeLa) | Potency (Hek293T) | Potency (JEG-3) | Potency (OV90) | Potency (SKOV3) | Potency (Tov112D) | Potency [1] | Potency (astro) | max response [2] 3.32% and -2.12%

Nc1c(Cl)c(Cl)c(Cl)c(Cl)c1Cl
inactive: Potency (CASKI) | Potency (Es-2) | Potency (HeLa) | Potency (Hek293T) | Potency (JEG-3) | Potency (OV90) | Potency (PA-1) | Potency (Tov-21-G) | Potency (Tov112D) | Potency [1] | max response [2] 0.456% | outcome [3]

CCC1(CCC(C)C)C(=O)NC(=O)NC1=O
inactive: Potency (CASKI) | Potency (Es-2) | Potency (Hek293T) | Potency (JEG-3) | Potency (OV90) | Potency (PA-1) | Potency (Tov-21-G) | Potency (Tov112D) | Potency [1]

CCOCCOC(C)=O
inactive: Potency (CASKI) | Potency (Es-2) | Potency (HeLa) | Potency (JEG-3) | Potency (OV90) | Potency (SKOV3) | Potency (Tov-21-G) | Potency (Tov112D) | Potency [1] | max response [2] -2.9% | outcome [3]

COCCOCCO
inactive: Potency (CASKI) | Potency (Es-2) | Potency (HeLa) | Potency (Hek293T) | Potency (JEG-3) | Potency (PA-1) | Potency (SKOV3) | Potency (Tov-21-G) | Potency (Tov112D) | Potency [1]

CC(Cc1ccc(O)cc1)NCC(O)c1cc(O)cc(O)c1 (stereo not drawn)
inactive: Potency (CASKI) | Potency (Es-2) | Potency (HeLa) | Potency (Hek293T) | Potency (JEG-3) | Potency (PA-1) | Potency (SKOV3) | Potency (Tov-21-G) | Potency (Tov112D) | Potency [1]

O=C(O)CCCOc1ccc(Cl)cc1Cl
inactive: Potency (CASKI) | Potency (Es-2) | Potency (HeLa) | Potency (Hek293T) | Potency (JEG-3) | Potency (OV90) | Potency (PA-1) | Potency (Tov-21-G) | Potency (Tov112D) | Potency [1] | max response [2] 8.43% | outcome [3]

C=CCC1=C(C)C(OC(=O)C2C(C=C(C)C)C2(C)C)CC1=O (stereo not drawn)
inactive: Potency (CASKI) | Potency (Es-2) | Potency (HeLa) | Potency (Hek293T) | Potency (JEG-3) | Potency (OV90) | Potency (Tov-21-G) | Potency (Tov112D)

ClC1=C(Cl)[C@]2(Cl)[C@@H]3[C@@H]4C[C@@H]([C@H]5O[C@@H]45)[C@@H]3[C@@]1(Cl)C2(Cl)Cl
inactive: Potency (CASKI) | Potency (Es-2) | Potency (HeLa) | Potency (Hek293T) | Potency (JEG-3) | Potency (PA-1) | Potency (Tov-21-G) | Potency (Tov112D)

O=C(N[C@@H](COc1ccc2[nH]c(=O)[nH]c2c1)c1ccccc1)c1cccn(Cc2ccc(F)c(F)c2)c1=O
inactive: Potency (CASKI) | Potency (Es-2) | Potency (HeLa) | Potency (Hek293T) | Potency (JEG-3) | Potency (OV90) | Potency (PA-1) | Potency (Tov-21-G) | Potency (Tov112D)

COc1nn(CSP(=S)(OC)OC)c(=O)s1
inactive: Potency (CASKI) | Potency (HeLa) | Potency (Hek293T) | Potency (JEG-3) | Potency (OV90) | max response [2] -6.79% | outcome [3]

CCCCCC[C@H]1C(=O)O[C@H](C)[C@H](NC(=O)c2cccc(NC=O)c2O)C(=O)O[C@@H](C)[C@@H]1OC(=O)CC(C)C
inactive: activity change, negative = inhibition ([4]; HiBiT) -17.2% | activity change, negative = inhibition ([4]; Viability) -10.9% | outcome [3]

CN(C)[C@@H]1C(=O)C(C(N)=O)=C(O)[C@@]2(O)C(=O)C3=C(O)c4c(O)cccc4[C@@](C)(O)[C@H]3[C@H](O)[C@@H]12
inactive: Potency [1] | max response [2] 4.53% and -0.0906% and -2.17%

O=[N+]([O-])c1cc([N+](=O)[O-])c2ccccc2c1
inactive: Potency (CASKI) | Potency (Es-2) | Potency (Hek293T) | Potency (JEG-3) | Potency (OV90) | Potency (PA-1) | Potency (Tov-21-G) | Potency (Tov112D) | Potency [1] | outcome [3]

c1ccc(C2(c3ccccc3)CC2C2=NCCN2)cc1 (stereo not drawn)
inactive: Potency [1] | Potency (astro)

CCCCc1ccc(C(=O)O)nc1
inactive: Potency [1]

COc1ccc2c(c[n+](C)c3c4cc5c(cc4ccc23)OCO5)c1OC
active: Potency ([4]; HiBiT) 7.01 µM | Potency ([4]; Viability) 8.83 µM

Cc1c(C(=O)Nc2cccc(C(F)(F)F)c2)cc(-c2ccccc2)n1CCCN1CCOCC1
inactive: Potency (Es-2) | Potency (HeLa) | Potency (Hek293T) | Potency (JEG-3) | Potency (OV90) | Potency (PA-1) | Potency (SKOV3) | Potency (Tov-21-G) | Potency (Tov112D)

Nc1ccc(Cl)cc1N
inactive: Potency (Es-2) | Potency (HeLa) | Potency (Hek293T) | Potency (JEG-3) | Potency (PA-1) | Potency (Tov112D)

Nc1ccc(N=Nc2ccccc2)cc1
inactive: Potency [1]
active: Potency (OV90) 39.8 µM

COc1ccc(N(C(=O)Oc2c(C)cccc2C)c2ccnc(Nc3ccc(N4CCN(C)CC4)cc3)n2)c(OC)c1
inactive: Potency (CASKI) | Potency (Hek293T) | Potency (JEG-3) | Potency (OV90)

CC(C)Oc1cccc(NC(=O)c2ccccc2C(F)(F)F)c1
inactive: Potency (CASKI) | Potency (JEG-3) | Potency (astro)
active: Potency (OV90) 31.6 µM

Clc1cnc(Oc2ccc(Oc3ncc(Cl)cc3Cl)cc2)c(Cl)c1
inactive: max response [2] 9.03% | outcome [3]

CO/C=C(/C(=O)OC)c1ccccc1Oc1cc(Oc2ccccc2C#N)ncn1
active: Potency (Es-2) 31.6 µM | Potency (Hek293T) 17.8 µM | Potency (OV90) 17.8 µM | Potency (SKOV3) 7.94 µM | Potency (astro) 14.1 µM

CC1=C(O)C(=O)C=C2C1=CC=C1[C@@]2(C)CC[C@@]2(C)[C@@H]3C[C@](C)(C(=O)O)CC[C@]3(C)CC[C@]12C
active: Potency ([4]; HiBiT) 0.787 µM

NC1=NC(=O)N2CC12 (stereo not drawn)
inactive: Potency [1]

CC(C)(O)C(=O)Nc1ccc([N+](=O)[O-])c(C(F)(F)F)c1
inactive: max response [2] -13.9%

CC[C@@]1(O)C(=O)OCc2c1cc1n(c2=O)Cc2cc3ccccc3nc2-1
inactive: activity change, negative = inhibition ([4]; Viability) -5.85% and -9.34%
active: Potency ([4]; HiBiT) 1.76 µM and 1.98 µM
